Most compounds without a hit are left out; they make up all but 4.6% or so of the library.
NALP3 yeast inh: NALP3 inflammasome inhibitors in reconstituted yeast, primary screen, luminescence, uHTS; Yeast reconstituted NLRP3/ASC/caspase-1, beta-gal luminescence, 24 h; inhibition, % at 10 µM; 330,000 tested, 0.39% active;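 active means inhibition of 50% or more; inactive means inhibition below 50%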;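 further: plate controls were induced DMSO wells for no effect and uninduced yeast grown without galactose for full effect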
SKKanGAS inh: S. pyogenes SKKanGAS growth inhibitors in kanamycin, primary screen, streptokinase expression inhibitor project, SKKanGAS strain, BacTiter-Glo luminescence. 6 h. inhibition, % at 7.5 µM. 300,000 tested, 1.3% active. AID 1662, 2009;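 active means mean replicate score, as percent of positive control median, at least 50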;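 further: strain carries kanamycin resistance gene driven by streptokinase promoter and grows in 40 µg/ml kanamycin; loss of luminescence reflects streptokinase promoter inhibition or plain growth inhibition; 0% = median of DMSO wells and 100% = positive control at its reference dose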
TIM10 inh: growth inhibitors of isogenic TIM10 control yeast, primary screen, counter-screen for tim10-1 yeast inhibitor project, luminescence, uHTS; inhibition, % at 10 µM; S. cerevisiae TIM10 strain growth, BacTiter-Glo luminescence, 24 h; AID 463195, 2010; 330,000 tested, 1.4% active;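 active means inhibition of 40% or more at the single tested concentration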;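 further: wild-type TIM10 isogenic control strain grown at permissive 25 °C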
tim23-1 inh: growth inhibitors of tim23-1 mutant yeast, primary screen, luminescence, uHTS; S. cerevisiae tim23-1 growth, BacTiter-Glo luminescence, 24 h; inhibition, % at 20 µM; 330,000 tested, 1.3% active; AID 463212, 2010;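 active means growth inhibition of the mutant yeast at or above 50%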;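 further: temperature-sensitive mutant grown at 25 °C; plate controls were DMSO-treated mutant yeast for no effect and medium wells lacking yeast for full effect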
tim10-1 inh: growth inhibitors of tim10-1 mutant yeast, primary screen, luminescence, uHTS. S. cerevisiae tim10-1 ts strain growth, BacTiter-Glo, 24 h. inhibition, % at 20 µM. 330,000 tested, 2.2% active. AID 463190, 2010;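 active means inhibition of at least 40%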;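 further: mutant grown at 25 °C; 0% = DMSO wells with yeast and 100% = wells holding no yeast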
tim10-1 conf: growth inhibitors of tim10-1 mutant yeast, confirmation, single concentration, luminescence, S. cerevisiae | inhibition, % at 20 µM | S. cerevisiae tim10-1 ts strain growth, BacTiter-Glo, 24 h | 7,400 tested, 56% active | AID 463213, 2010 | shares compounds with tim10-1 inh;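 active means inhibition of yeast growth at or above a set limit in either of two repeat tests at 20 µM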;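 further: tim10-1 mutant grown at permissive 25 °C to find synthetic lethal compounds; 0% = DMSO yeast wells and 100% = medium wells without yeast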
tim10 confirm: growth inhibitors of wild-type TIM10 yeast, confirmation, counter-screen for tim10-1 synthetic lethality project, single concentration, luminescence, S. cerevisiae; shares compounds with TIM10 inh; S. cerevisiae tim10 strain growth, BacTiter-Glo luminescence, 24 h; inhibition, % at 10 µM; 4,600 tested, 63% active;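 active means inhibition of yeast growth at or above a set limit in either of two replicates at 10 µM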;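 further: this counterscreen used the strain with wild-type TIM10; 0% = yeast with DMSO and 100% = medium wells lacking yeast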
tim23-1 conf: tim23-1 mutant yeast growth inhibitors, confirmation, luminescence, single concentration; shares compounds with tim23-1 inh; S. cerevisiae tim23-1 growth, BacTiter-Glo luminescence, 24 h; inhibition, % at 20 µM; 4,400 tested, 83% active; AID 463218, 2010;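 active means inhibition above about 39% in either of two replicate wells at 20 µM, limit read from the data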;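 further: temperature-sensitive tim23-1 mutant grown at 25 °C; 0% = DMSO wells with yeast and 100% = medium wells without yeast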
The depositor's hits bear a star; . = not tested or not shown.

SMILES	NALP3 yeast inh	SKKanGAS inh	TIM10 inh	tim23-1 inh	tim10-1 inh	tim10-1 conf	tim10 confirm	tim23-1 conf
N#C/C(=C\c1c(F)cccc1Cl)C(=O)NC1CC1	27	1	61*	85*	74*	61*	66*	81*
O=C(NC(=S)Nc1cccc(Cl)c1Cl)C1CC1	21	6	41*	51*	43*	16	24	32
CCc1c(O)nc(SCc2ccccc2)n(C(C)CC)c1=O (centres undefined)	2	14	37	52*	41*	45*	.	48*
O=C(N/N=C/c1ccc(Br)cc1)c1ccccc1-n1cccc1	9	5	37	54*	42*	37*	.	51*
COc1ccc(-c2csc(CCn3nc(C)cc3C)n2)cc1OC	2	-3	-3	19	-1	.	.	.
S=c1[nH]nc(COc2ccccc2)n1/N=C/c1ccc(Br)cc1	24	9	9	17	33	.	.	.
Cc1nnnn1/C(=C\c1ccccc1)C(=O)OCC(=O)NC1CCCCC1	25	6	41*	54*	47*	35*	50*	47*
O=C1c2cccc3c([N+](=O)[O-])ccc(c23)C(=O)N1c1ccccn1	7	4	77*	80*	94*	89*	-8	77*
CCNC(=S)NNC(=O)c1cc(-c2ccc(OC)cc2)nc2ccccc12	6	42	54*	86*	82*	74*	-30	78*
CCOc1ccc(CCNC(=O)COC(=O)COc2ccc(C#N)cc2)cc1OCC	11	.	9	19	-8	.	.	.
Cc1ccc(SCCC(=O)NNC(=O)c2ccccc2F)cc1	7	.	-15	2	-3	.	.	.
Cc1ccc(COC(=O)CCN=C2NS(=O)(=O)c3ccccc32)cc1	7	-28	-7	-10	-3	.	.	.
O=C1Nc2ccccc2/C1=C/C(=O)c1cccs1	30	4	68*	55*	51*	60*	93*	-42
CC1CCCC(n2c(=S)[nH]c3ccccc3c2=O)C1C (centres undefined)	19	19	39	28	42*	31	.	.
O=C1C(NS(=O)(=O)c2cccs2)=C(N2CCOCC2)C(=O)c2ccccc21	-5	3	12	23	19	.	.	.
Cc1ccc(NC(=O)CSCC(=O)N(C)CC(=O)Nc2cccc3ccccc23)cc1	1	18	-3	13	16	.	.	.
COc1ccccc1N1CCN(C(=O)c2ccc3c(Cl)c4c(nc3c2)CCCC4)CC1	10	25	31	56*	53*	36*	.	57*
CN(C)c1ccc(NC(=O)Cc2ccccc2)c2ccccc12	15	-2	11	15	9	.	.	.
CCCn1nc(NC(=O)c2cccs2)c2cc3ccccc3nc21	27	2	24	52*	49*	37*	.	51*
Nc1ccc2nc(SCC(=O)c3ccccc3)sc2c1	38	-3	15	16	20	.	.	.
O=C(CN1CC(c2ccccc2)CC1=O)N/N=C/c1cc(Br)ccc1O (centres undefined)	21	79*	34	56*	41*	22	.	50*
CN1CCN(c2ccccc2NC(=O)c2ccc([N+](=O)[O-])o2)CC1	41	-1	9	13	10	.	.	.
CCOC(=O)c1cc(-c2ccc(Cl)cc2)nc2c1c(C)nn2CCC#N	22	28	20	18	10	.	.	.
Cc1ccc(-c2cc(-c3ccccc3[N+](=O)[O-])[nH]n2)c(O)c1	10	4	44*	60*	52*	42*	31*	66*
COc1cc(OC)c(/C=C2\C(=O)Nc3ccccc32)c(OC)c1	29	.	23	46	39	.	.	.
SMILES	NALP3 yeast inh	SKKanGAS inh	TIM10 inh	tim23-1 inh	tim10-1 inh	tim10-1 conf	tim10 confirm	tim23-1 conf
COC(=O)CNc1nc(-c2ccccc2F)nc2ccccc12	30	-5	16	16	23	.	.	.
COc1ccc(-c2n[nH]c(C)c2-c2cnn(-c3ccccc3)c2)c(O)c1	21	-2	50*	60*	51*	42*	44*	50*
COC(C/C=C\C(=O)[C@@H](C)OCc1ccccc1)OC	17	-3	30	52*	41*	29	.	45*
CC1=NOC(=O)/C1=C\c1ccc(-c2ccc(Br)cc2C(=O)O)o1	8	1	-4	15	7	.	.	.
COc1ccc(NC(=O)c2cccc(OC(F)F)c2)cc1Cl	1	-8	38	39	37	.	.	.
O=C(CCSc1ccccc1)N1CCCC1	1	-1	-2	-1	6	.	.	.
O=c1[nH]c(Sc2ccc([N+](=O)[O-])cc2[N+](=O)[O-])nc2ccccc12	15	8	29	68*	45*	38*	.	53*
COc1ccc(NC(C)=O)cc1NC(C)C(=O)Nc1ccc(S(=O)(=O)N2CCCCC2)cc1 (centres undefined)	14	.	3	13	1	.	.	.
O=C(/C=C/c1ccccn1)c1cc(Br)ccc1O	18	8	72*	78*	70*	62*	68*	75*
Cc1ccc(/C=C/C(=O)c2c(C)nc3ccccn23)cc1	20	23	39	35	37	.	.	.
CSc1nc(=S)n(-c2cc(C)ccc2C)c(C)c1C(C)=O	14	1	-3	16	16	.	.	.
Cc1ccc(NC(=S)NC2CCCC2)cc1C	7	-18	-22	21	9	.	.	.
O=C(ONC1=NCCCCC1)c1ccc(Cl)cc1	27	-7	87*	61*	52*	38*	84*	41*
COc1ccc(C(=O)NC(=S)NC(C)(C)C)cc1Br	35	0	60*	64*	40*	47*	53*	77*
Cc1ccc(-n2ncc3c2CCCC3NC(=O)CCCN2CCCCC2=O)cc1C (centres undefined)	17	-1	5	14	14	.	.	.

Screening results from PubChem BioAssay.
